Here are results for 93 compounds from publication PMC4336329 (PLoS ONE, 2015).

SMILES strings stand for the structures. The whole screen tested about 310,000 compounds, of which about 14,000 (4.5%) showed an effect of 50% or more. The effect is printed as a negative number. The sample holds strong results, similar compounds and a random draw of the others, so the mix is not that of the screen.
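Further: peak tail current of the secondary pulse compared with the same well before compound.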

Chain of human ether-à-go-go-related gene (hERG) potassium channel (Q12809 whole entry, looked up): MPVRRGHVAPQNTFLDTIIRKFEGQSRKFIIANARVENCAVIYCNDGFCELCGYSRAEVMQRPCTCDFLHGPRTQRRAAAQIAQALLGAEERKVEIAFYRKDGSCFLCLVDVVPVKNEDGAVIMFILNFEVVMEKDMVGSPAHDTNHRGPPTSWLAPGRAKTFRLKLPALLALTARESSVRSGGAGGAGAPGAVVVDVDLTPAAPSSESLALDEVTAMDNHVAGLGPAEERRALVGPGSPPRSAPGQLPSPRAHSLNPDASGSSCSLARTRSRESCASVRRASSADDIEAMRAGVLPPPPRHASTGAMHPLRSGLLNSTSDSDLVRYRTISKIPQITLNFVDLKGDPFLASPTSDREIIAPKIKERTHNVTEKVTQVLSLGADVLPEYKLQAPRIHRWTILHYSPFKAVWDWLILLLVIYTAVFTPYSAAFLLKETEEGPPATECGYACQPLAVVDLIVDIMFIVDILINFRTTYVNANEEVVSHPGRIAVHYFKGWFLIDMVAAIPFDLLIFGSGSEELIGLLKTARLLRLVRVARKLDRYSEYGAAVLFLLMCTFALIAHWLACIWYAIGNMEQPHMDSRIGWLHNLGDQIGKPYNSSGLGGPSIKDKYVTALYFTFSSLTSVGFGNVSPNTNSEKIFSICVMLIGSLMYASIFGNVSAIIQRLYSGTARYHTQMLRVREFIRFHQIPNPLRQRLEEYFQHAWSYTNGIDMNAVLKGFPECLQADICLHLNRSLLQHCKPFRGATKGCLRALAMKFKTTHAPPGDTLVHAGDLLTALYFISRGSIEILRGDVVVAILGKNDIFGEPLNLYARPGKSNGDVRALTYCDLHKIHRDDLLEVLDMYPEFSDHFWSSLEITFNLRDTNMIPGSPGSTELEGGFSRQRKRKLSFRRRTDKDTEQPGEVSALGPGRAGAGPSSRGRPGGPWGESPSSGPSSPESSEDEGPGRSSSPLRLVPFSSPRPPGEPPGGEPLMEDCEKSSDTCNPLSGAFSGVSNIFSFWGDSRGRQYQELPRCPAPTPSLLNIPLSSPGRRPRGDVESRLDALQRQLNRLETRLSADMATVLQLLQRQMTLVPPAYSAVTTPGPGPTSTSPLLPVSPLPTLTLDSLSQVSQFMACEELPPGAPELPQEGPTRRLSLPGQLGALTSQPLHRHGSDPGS

This assay addresses human ether-à-go-go-related gene (hERG) potassium channel (human, UniProt Q12809). Nature of the assay: primary screen, population patch clamp on CHO cells stably expressing hERG; higher = less effect of the substance.
For `O=C(Cn1c(-c2ccccc2)noc1=O)Nc1ccc(N2CCCCCC2)cc1`, the “hERG current change (%, negative = inhibition) at 10uM” value was 6.95%.
With `Cc1ccc(C(=O)N2CCC(C(=O)NCc3ccco3)CC2)cc1` the figure was -11.3%.
With `COc1ccc(-n2nc(C(=O)NCC(=O)NCCCN3CC(C)CC(C)C3)c3ccccc3c2=O)cc1` (stereo not drawn) the figure was -37.2%.
Regarding `CCCn1c(C2CC(=O)N(c3ccc(C)cc3)C2)nc2ccccc21` (stereo not drawn), the “hERG current change (%, negative = inhibition) at 10uM” value is -52.9%.
Turning to `CCOC(=O)c1ccc(Nc2ncnc3ccc(C)cc23)cc1`, the “hERG current change (%, negative = inhibition) at 10uM” value was 6.65%.
As to `O=[N+]([O-])c1cc(C(F)(F)F)cc([N+](=O)[O-])c1NCCN1CCNCC1`, the “hERG current change (%, negative = inhibition) at 10uM” value was 4.88%.
With `COc1ccc(C(=O)NCCN2CCN(C(=O)c3ccc(OC)cc3)CC2)cc1` the figure was -75.2%; with `N#Cc1cc([N+](=O)[O-])ccc1N1CCN(c2ccccc2O)CC1`, -35%; with `O=C(Nc1cccc(Cl)c1Cl)c1snnc1-c1ccccc1`, 7.74%.
Under `Cc1ccc(N2CC(C(=O)N3CCCc4ccccc43)CC2=O)cc1` (stereo not drawn) stands -18.8%; under `O=C1NCC(COc2ccc([N+](=O)[O-])cc2)O1` (stereo not drawn), -78.4%; under `CCCCn1c(SCC(N)=O)nc2c(sc3ccccc32)c1=O`, -12.4%.
With `COc1ccccc1N1CCN(Cc2ccccc2)CC1.O=C(O)C(=O)O` the figure was -7.21%; with `COC(=O)c1ccc(NC(=O)CN2CCN(c3ccc(Cl)cc3)CC2)cc1`, 11.9%; with `COC(=O)c1cc(C(=O)c2cccc(Cl)c2Cl)cn1C`, -43.4%.
In the case of `CC1CCCCC1N1CCN(C(=O)c2cccc(F)c2)CC1.O=C(O)C(=O)O` (stereo not drawn), the “hERG current change (%, negative = inhibition) at 10uM” value is listed as -17.5%.
Under `Cl.O=C(CCN1CCCCCC1)Nc1ccccc1F` stands -4.4%.
On to `O=C(O)CN1C(=O)/C(=C2\SC(=S)N(C(Cc3ccccc3)C(=O)O)C2=O)c2ccccc21` (stereo not drawn), for which the “hERG current change (%, negative = inhibition) at 10uM” value is 2.15%.
In the case of `O=C(CN1CCCC1)Nc1sc2c(c1C(=O)Nc1ccc(Br)cc1)CCC2`, the “hERG current change (%, negative = inhibition) at 10uM” value is on record as -1.29%.
With `COc1ccc(-c2cc(=O)oc3c(C)c(OC(C)C(=O)NCc4ccccn4)ccc23)cc1` (stereo not drawn) the figure was -9.16%; with `Cc1cc(C)nc(Nc2nc(-c3ccccc3)cs2)n1`, 16.4%.
For `CN1CCC(=NOc2ccc([N+](=O)[O-])cc2)CC1`, the “hERG current change (%, negative = inhibition) at 10uM” value was -74.8%.
With `Cn1c(CCN2CCN(c3ccc(F)cc3)CC2)nc2cc(NC(=O)c3ccco3)ccc21` the figure was -63.6%.
For the compound `CCN(CC)CCCNC(=O)c1cc(Nc2ccc(OC)cc2OC)nc2ccccc12`, the “hERG current change (%, negative = inhibition) at 10uM” value is given as -36.1%.
Regarding `CCOC(=O)c1cc2c(=O)n3ccccc3nc2n(Cc2ccco2)c1=NC(=O)c1ccccc1OC`, the “hERG current change (%, negative = inhibition) at 10uM” value was -68.9%.
As to `Cn1c(=O)n(C)c2cc(NC(=O)COc3ccc(F)cc3)ccc21`, the “hERG current change (%, negative = inhibition) at 10uM” value is listed as -41.8%.
Under `Cc1nn(-c2ccccc2)c(C)c1/C=N/NC(=O)CSc1nnc(-c2ccccc2)n1-c1ccc(Cl)cc1` stands 5.46%.
Under `CC(C)NC(=O)c1ccccc1NC(=O)C1CC(=O)N(C(C)C)C1` (stereo not drawn) stands 42.9%; under `O=C(Oc1ccccc1C(=S)N1CCOCC1)c1ccccc1`, 7.59%; under `OCCNc1ncnc2c1c(-c1ccccc1)c(-c1ccccc1)n2Cc1ccco1`, -44.9%.
With `S=C(NCc1ccccc1)N1CCN(C2CCCCC2)CC1` the figure was -62.6%; with `CCN(CC)c1ccc(C(=O)NC(=S)Nc2cc(S(=O)(=O)N3CCOCC3)ccc2-n2cncn2)cc1`, -7.1%.
As for `Cc1nc2c(C#N)cnn2c2c1CCNN2C`, the “hERG current change (%, negative = inhibition) at 10uM” value is given as -1.38%.
With `Br.COc1ccccc1N1CCN(CCCCN2C(=O)c3ccccc3C2=O)CC1` the figure was -53.5%.
With `Cc1nn(Cc2ccccc2)c(C)c1NC(=O)CCCn1nc(C)c([N+](=O)[O-])c1C` the figure was -16.3%; with `O=C(CSc1nc2ncc(Br)cc2[nH]1)c1ccc([N+](=O)[O-])cc1`, -66.9%; with `Cc1ccc(-c2c[n+](CC(=O)N3c4ccccc4Sc4ccccc43)c3n2CCC3)cc1.[Cl-]`, -49.1%.
As for `Cc1c(Cl)c([N+](=O)[O-])nn1Cc1ccc(C(=O)N/N=C\c2cc(Cl)ccc2O)o1`, the “hERG current change (%, negative = inhibition) at 10uM” value is 14.9%.
Under `Cc1cc(N2CCN(c3ccc(F)cc3)CC2)nc(-c2ccccc2)n1` stands -13.7%; under `Cc1cc(C)c2sc(N(CCCN(C)C)C(=O)c3ccc(S(=O)(=O)N4CCc5ccccc5C4)cc3)nc2c1.Cl`, 4.44%; under `O=c1cc(Nc2ccc3c(c2)OCCO3)[nH]c(=O)n1-c1ccc(Cl)cc1`, -0.327%.
Under `CN(CCOc1ccccc1)C(=O)C1CCC(=O)N(CCCN2CCCC2=O)C1` (stereo not drawn) stands 27.5%; under `Cc1ccc(C(=O)N/C(=C\c2ccc(-c3ccccc3[N+](=O)[O-])o2)C(=O)NCCCN2CCOCC2)cc1`, -61.9%; under `CNc1ncc(C(=O)c2ccccc2)s1`, -1.56%.
Under `COc1ccc(OCCCN2CCCCCC2)cc1.O=C(O)C(=O)O` stands -19.3%.
With `COc1ccc(S(=O)(=O)N2CCN(c3ccccn3)CC2)cc1OC`, the “hERG current change (%, negative = inhibition) at 10uM” value is listed as -12%.
Under `CCOc1ccc(C2c3[nH]c4ccccc4c3C[C@H]3C(=O)N(C4CCN(Cc5ccccc5)CC4)CC(=O)N23)cc1OC` (stereo partly drawn) stands -5.25%.
Under `CN(C)CCN(C(=O)c1ccc(S(=O)(=O)N(C)c2ccccc2)cc1)c1nc2cc3c(cc2s1)OCO3.Cl` stands -2.57%.
Under `CCOC(=O)N1CCN(C(=O)C2CCN(S(=O)(=O)N3CCCC3)CC2)CC1` stands 6.91%.
For the compound `CCCC(C(=O)O)n1c(O)c(C=C2N=c3ccccc3=N2)sc1=S` (stereo not drawn), the “hERG current change (%, negative = inhibition) at 10uM” value turned out to be 6.16%.
Under `O=Cc1ccccc1-c1cn(CN2C(=O)c3ccccc3C2=O)nn1` stands 3.42%; under `S=C(NCCc1ccccc1)N1CCN(C23CC4CC(CC(C4)C2)C3)CC1`, -75.2%; under `O=C1CN(C(=O)COc2ccc(F)cc2Br)c2ccccc2N1`, -29.9%.
Consider `Brc1cc2c(cc1Br)OCCOCCOCCOCCO2`, for which the “hERG current change (%, negative = inhibition) at 10uM” value was -76.5%.
With `Cl.O=C(/C=C/c1ccc(Br)o1)NCCCN1CCOCC1` the figure was 7.91%.
Take `COc1ccc(Cl)cc1C(=O)Nn1c(-c2cccs2)nc2ccccc2c1=O`: the “hERG current change (%, negative = inhibition) at 10uM” value turned out to be -5.47%.
With `CN(c1ccc(C(=O)N2CCCCC2)cc1)S(C)(=O)=O` the figure was 10.6%; with `CCN(CC)c1ccc(NC(=O)CN2CCN(CC(=O)Nc3ccccc3F)CC2)cc1`, -64.9%.
Under `CC1CCN(S(=O)(=O)c2ccc3c(c2)NC(=O)CS3)CC1` stands -52.2%.
Under `COC(=O)c1ccccc1NC(=O)c1ccc(NS(C)(=O)=O)cc1` stands -36.1%; under `CCc1ccccc1NC(=O)c1cc([N+](=O)[O-])ccc1N1CCOCC1`, -16.5%.
As to `O=C(NCCCl)Nc1cc([N+](=O)[O-])ccc1Cl`, the “hERG current change (%, negative = inhibition) at 10uM” value was 16.9%.
With `CNc1oc(/C=C/c2ccccc2)nc1C#N` the figure was 8.33%.
With `O=c1[nH]c(=O)n(Cc2ccco2)c(O)c1/C=N/N1CCCCC1` the figure was 3.21%; with `COc1ccc(C2=NS(=O)(=O)N(C)C(C(=O)NC(C)c3ccccc3)=C2)cc1` (stereo not drawn), -23.8%; with `CCOc1ccc(S(=O)(=O)NNC(=S)Nc2ccc(Br)cc2)cc1`, 5.35%.
With `CC(C)(C)NC(=O)NC(=O)CSc1ccc(S(=O)(=O)N2CCCCC2)cn1` the figure was -13.5%.
`CC(C)CCNC(=O)C(c1ccco1)N(Cc1ccc(F)cc1)C(=O)c1snc(C(N)=O)c1N` (stereo not drawn): the “hERG current change (%, negative = inhibition) at 10uM” value is -22.4%.
Take `Cc1ccc(C(=O)N2CCN(c3ncccn3)CC2)c(C)c1`: the “hERG current change (%, negative = inhibition) at 10uM” value is listed as 12.1%.
Take `O=C(C(=O)N1CCN(c2ccccc2)CC1)c1c[nH]c2ccccc12`: the “hERG current change (%, negative = inhibition) at 10uM” value is 4.09%.
With `Cc1cc(C(=O)N/N=C/C=C/c2ccc([N+](=O)[O-])cc2)n[nH]1` the figure was -53%; with `CCOCCn1c(N2CCCC2)nc2c1c(=O)[nH]c(=O)n2C`, 15.1%; with `Cc1cccc(-n2nc(C(=O)c3ccco3)cc(-c3nc4ccccc4[nH]3)c2=N)c1`, -65.7%.
With `CCOC(=O)c1cnc(SCc2nc(N)nc(Nc3ccccc3OC)n2)nc1N` the figure was -2.39%; with `O=C(Cc1cccs1)N/N=C/c1ccccn1`, -7.62%; with `Fc1ccc(NC(=S)NC2CC3CCC(C2)N3Cc2ccco2)cc1` (stereo not drawn), -12.6%.
With `COc1cc(/C=N/N2CCN(c3ccccc3OC)CC2)ccc1OC(C)=O` the figure was 17.2%; with `OCC1(CCOc2ccccc2)CCN(Cc2cn[nH]c2-c2ccccc2)CC1`, -74.4%.
`O=C(NCCCn1ccnc1)/C(=C\c1cccs1)NC(=O)c1cccs1`: the “hERG current change (%, negative = inhibition) at 10uM” value was -62%.
Under `CC(NC(=S)Nc1ccc(Cl)cc1)C(c1ccccc1)N1CCOCC1` (stereo not drawn) stands -13%; under `COC(=O)[C@H](CCSC)NC(=O)NCc1cccs1`, 20.6%; under `CS(=O)(=O)N(CC(=O)Nc1ccccc1-c1ccccc1)c1ccccc1`, -0.135%.
With `CC1CCC(CN2CCN=C2Nc2ccccc2)CC1` (stereo not drawn) the figure was -14.7%.
Under `COc1cc(OC)cc(C(=O)Nc2cccc(NC(C)=O)c2)c1` stands -1.56%.
With `CN(c1ccccc1C(=O)Nc1cccc([N+](=O)[O-])c1)S(C)(=O)=O`, the “hERG current change (%, negative = inhibition) at 10uM” value is -20%.
With `CC1CCCCN1S(=O)(=O)c1ccc(C(=O)N(CCCN(C)C)c2nc3cc4c(cc3s2)OCO4)cc1.Cl` (stereo not drawn) the figure was -81.1%; with `CCN(CC)CCCN(Cc1cc2cc(OC)c(OC)cc2[nH]c1=O)C(=O)Nc1ccccc1`, -13.8%.
With `CC1CCN(C(=O)C(NS(=O)(=O)c2cccc3nsnc23)c2ccccc2)CC1` (stereo not drawn) the figure was -69.5%.
Take `COc1ccccc1Nc1c2c(nc3ccc(N)cc13)CCCC2`: the “hERG current change (%, negative = inhibition) at 10uM” value is listed as -72.4%.
With `O=C(Nc1ccnn1C1CCN(Cc2ccc(O)c(Cl)c2)CC1)C1CCCC1` the figure was -33%; with `CCn1cc(CN2CCC(C(=O)Nc3cccc(-c4cscn4)c3)CC2)cn1`, -15.4%.
With `CCCCOc1cc(C)nc(NCc2ccccc2)n1`, the “hERG current change (%, negative = inhibition) at 10uM” value was 5.5%.
Under `COc1ccc(S(=O)(=O)N2CCCN(CC(=O)Nc3ccc(NC(C)=O)cc3)CC2)cc1` stands 2.8%.
